Reference: PubChem BioAssay AID1530 (NMMLSC, 2009)
Among all 290,000 compounds or so, about 1,000 (0.34%) were called active. The sample holds actives, similar compounds and a random draw of the others, so the mix is not that of the screen. No stated cut-off is given here; in the data, active means percent response above about 24% (passing the limit was not always enough); inactive means the rest.

Each molecule was assayed on MEKK2 (MAP3K2) mutant PB1 domain binding to MEK5, human (assay: MEK5 binding signal on mutant MEKK2 PB1, primary screen, biochemical, multiplex bead flow cytometry, Alexa488-MEK5 (AID 1530)). Details: at 10 µM, stronger effect = higher value.

Row | SMILES | percent response
1 | CN(C)CCCN(C(=O)c1ccc(S(=O)(=O)N2CCCCCC2)cc1)c1nc2ccc(Br)cc2s1 | 61% (active)
2 | COCCN1CCN(C(=O)c2cc(COc3ccc(F)cc3Cl)on2)CC1 | 7% (inactive)
3 | O=C(NCCCn1ccnc1)Nc1ccc(Cl)cc1Cl | -1% (inactive)
4 | CCOC(=O)C1Nc2ccc(C(F)(F)F)cc2C2C=CCC12 (stereo unspecified) | 0% (inactive)
5 | CCn1cc(CN2CCC(C(=O)Nc3cccc(-c4cccc(Cl)c4)c3)CC2)cn1 | 21% (inactive)
6 | CCOc1ccc(NC(=O)CCCCCN2C(=O)[C@@H]3Cc4ccccc4CN3C2=O)cc1 | 0% (inactive)
7 | CC(=O)c1cnc(-c2ccccc2)s1 | -8% (inactive)
8 | O=C(NCCN1CCOCC1)[C@H](Cc1ccccc1)N1C(=O)c2ccccc2C1=O | 26% (active)
9 | CNc1nc2c(C)cccn2c(=O)c1C=Nc1ccc(OC)cc1 | 0% (inactive)
10 | Cc1ccc(NC(=O)COc2ccc(-n3ccnc3)cc2)cc1Cl | 27% (active)
11 | CC(C)CC(=O)c1c[nH]c(C(=O)NCc2ccccc2)c1 | 10% (inactive)
12 | CC1CCCCN1C(=O)Cn1c(=O)oc2cc(S(=O)(=O)N3CCCCC3)ccc21 (stereo unspecified) | 2% (inactive)
13 | O=C(NCCc1ccc(Cl)cc1)C1CC(=O)N(C2CCCCC2)C1 (stereo unspecified) | -5% (inactive)
14 | COc1ccc(OC)c(NC(=O)C2CCCN2S(=O)(=O)c2cccc3nsnc23)c1 (stereo unspecified) | 2% (inactive)
15 | N=C(N)SCc1cccc2ccccc12 | 91% (active)
16 | Cc1ccc(NC(=O)C/C(N)=N/O)cc1Cl | 1% (inactive)
17 | CC1=C(C)CC(C(=O)NNC(=O)c2ccccc2O)C(C(=O)O)C1 (stereo unspecified) | 16% (inactive)
18 | Cc1ccc(S(=O)(=O)c2c[nH]c3ccc(C)cc3c2=O)cc1 | 3% (inactive)
19 | CC1CCN(CC(=O)Nc2nccs2)CC1 | 3% (inactive)
20 | CN(C)CCCNC(=O)c1cc(C(=O)Cc2ccc(Cl)cc2)c[nH]1 | 27% (active)
21 | Cc1noc(C)c1C(=O)NCCc1ccc(S(N)(=O)=O)cc1 | 2% (inactive)
22 | O=C(OCc1cc2ccccc2[nH]c1=O)c1cccnc1 | 8% (inactive)
23 | O=C(CP(=O)(c1ccccc1)c1ccccc1)N1CCOCC1 | -5% (inactive)
24 | O=C(CC1SCCNC1=O)Nc1ccc(Cl)c(Cl)c1 (stereo unspecified) | 174% (active)
25 | CC(=O)c1ccc(S(=O)(=O)N2CCC3(CC2)OCCO3)cc1 | -1% (inactive)
26 | CN(C(=O)CN1C(=O)CCSc2ccc(S(=O)(=O)N3CCCC3)cc21)c1ccccc1 | 1% (inactive)

Row | SMILES | percent response
27 | O=C(CCc1nnc2ccc(NCc3ccccc3Cl)nn12)NCC1CCN(C2CCCC2)C1 (stereo unspecified) | 26% (active)
28 | O=C(Nc1nc2ccc([N+](=O)[O-])cc2s1)c1ccc(S(=O)(=O)N2CCCc3ccccc32)cc1 | -5% (inactive)
29 | O=C(Nc1ccc(Cl)cn1)c1cnn2cccnc12 | 26% (active)
30 | O=[N+]([O-])c1ccc2nc(-c3ccccn3)[nH]c2c1 | -17% (inactive)
31 | Cc1cccc(Nc2nc(NCCO)nc(N3CCCC3)n2)c1 | 4% (inactive)
32 | CCC(=O)c1ccc(OCC(=O)Nc2ccc3nc(C)sc3c2)cc1 | -22% (inactive)
33 | CCN(CC(=O)NCc1ccco1)S(=O)(=O)c1ccc(F)cc1 | 1% (inactive)
34 | COCCNC(=O)/C(C#N)=C/c1nc(N(C)C)n(-c2ccc(F)cc2)c1Cl | 63% (active)
35 | Cc1ccc(C(NC(=O)N2CCCC2)C(Cl)(Cl)Cl)cc1F (stereo unspecified) | -1% (inactive)
36 | CN1CCN(CCCNC(=O)c2ccc(/C=C3\Oc4ccccc4N(Cc4ccc(Cl)cc4)C3=O)cc2)CC1 | 48% (active)
37 | CCn1cc(CN2CCC(C(=O)Nc3cccc(-c4cccc(Cl)c4)c3)CC2)c(C)n1 | 35% (active)
38 | Cc1ccc2c(C)c(C(=O)N(C)Cc3ccncn3)oc2c1C | 0% (inactive)
39 | Cc1ccc(NC(=O)CSCC(=O)N2CCOCC2)cc1 | 3% (inactive)
40 | CN(C)CCCNC(=S)NCc1ccc(Cl)cc1 | 13% (inactive)
41 | CCOc1cc(CN2CCN(C(=O)CC(C)C)CC2)ccc1OC | 2% (inactive)
42 | C#CCOCCOCCOCCNc1nc(N2CCN(C(=O)[C@H](CCC(=O)O)n3cc(C(N)CO)nn3)CC2)nc(N2CCN(C(=O)[C@H](Cc3ccc(O)cc3)n3cc(C(N)[C@H](C)CC)nn3)CC2)n1 (stereo partly specified) | 1% (inactive)
43 | Cc1cccc(NC(=O)Nc2cccc(Oc3c(F)c(F)c(F)c(F)c3F)c2)c1 | 56% (active)
44 | O=c1c2c3c(sc2n(CCN2CCCC2)c(=O)n1Cc1ccccc1)CCCCC3 | 1% (inactive)
45 | O=C(CC1SCCNC1=O)Nc1ccc(Cl)cc1 (stereo unspecified) | -10% (inactive)
46 | COCCCNC(=S)N1CCN(c2nc(-c3cccc(OC)c3)cs2)CC1 | -4% (inactive)
47 | C#CCOCCOCCOCCNc1nc(N2CCN(C(=O)[C@H](C(C)C)n3cc(CCO)nn3)CC2)nc(N2CCN(C(=O)[C@H](C(C)C)n3cc(CCO)nn3)CC2)n1 | 2% (inactive)
48 | CCOC(=O)CC1C(=O)NCCN1c1nc2c(C)cccn2c(=O)c1/C=C1\SC(=S)N(C(C)CC)C1=O (stereo unspecified) | -23% (inactive)
49 | COc1ccc(NC(=O)C2=CC(c3ccc(OC)c(OC)c3)=NS(=O)(=O)N2C)cc1 | -4% (inactive)
50 | COCCCNC(=O)/C(C#N)=C/c1c(N2CCCCCC2)nc2ccccn2c1=O | 5% (inactive)
51 | CC(=O)Nc1ccc(Nc2c3ccccc3nc3ccccc23)cc1 | 3% (inactive)
